Most compounds without a hit are left out; they make up all but 19% or so of the library.
TDP1 cell CPT: growth inhibition of DT40 Tdp1-/-;hTDP1 cells with camptothecin (screen for TDP1 inhibitors) | chicken DT40 Tdp1-/-;hTDP1 cells + 20 nM CPT, ATP luminescence, 48 h | Potency, µM (titrated, usually from 46.2 µM), for the others: at the top dose activity change, negative = growth inhibition, actives largely listed as inhibitors | 420,000 tested, 12% active | AID 686979; also: potency is read from the fitted curve at half-maximal effect; % is scaled to controls: 0 for no effect and ±100 for the full control effect; nearly all actives have a fitted effect of over 55% in size
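Cell growth measured by CellTiter-Glo luminescence after a minimum 48 h, 37 C compound exposure with 20 nM CPT in Tdp1-knockout DT40 cells stably expressing hTDP1, seeded 400/well; qHTS titration format.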
BCR signal inh: chronic active BCR signaling inhibition | ABC-DLBCL IkBa-CBG/CBR reporter, luminescence ratio, 4 h | 340,000 tested, 0.05% active | Potency, µM (top dose mostly 46.1 µM), inactives show at the top dose activity change, negative = inhibition, actives largely listed as inhibitors; active = well fitted inhibition curve with a large enough effect in the signal ratio, with a control signal flat, not every such curve was filed as active; inconclusive = small, poorly fitted or top-dose-only effect, or effect the other way, or a change in a side signal; the % refers to the signal ratio;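 also: potency is read from the fitted curve at half-maximal effect; plate controls were basal doxycycline-induced cells for no effect and cells given 10 µM MG132 for full effect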
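Compounds up to 46 uM were incubated four hours with TMD8 cells whose green CBG68 luciferase is fused to IkappaBalpha; red CBR luminescence normalised the signal, and concentration-effect curves were fitted to fusion, red and ratio data.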
TDP1 cell noCPT: qHTS for Inhibitors of human tyrosyl-DNA phosphodiesterase 1 (TDP1): qHTS in cells in absence of CPT; DT40 Tdp1-/- hTDP1 cells, no CPT, ATP luminescence, 48 h; Potency, µM (doses to about 46.2 µM), without a hit: at the top dose activity change, negative = growth inhibition, hits mostly inhibitors; 420,000 tested, 15% active; also: potency is read from the fitted curve at half-maximal effect; % is scaled to controls: 0 for no effect and ±100 for the full control effect; nearly all actives have a fitted effect of over 55% in size
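Readout: luminescence from CellTiter-Glo after 30 min in the dark at RT. Cells: DT40 Tdp1-/- with stable hTDP1, 400/well. Exposure: compounds alone, ≥48 hr, 37 °C.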
MCF10A rereplic: induces DNA re-replication in MCF 10a normal breast cells; MCF 10A DNA re-replication, Hoechst nuclear intensity, 48 h; Potency, µM (top dose mostly 46.1 µM), without a hit: at the highest dose activity, positive = re-replication, usual class: activators; 350,000 tested, 2.9% active; AID 624296; also: potency is read from the fitted curve at half-maximal effect; % of control where 0% means no effect; nearly all actives have a fitted effect of over 50% in size
IL-1B inflam inh: blocks inflammasome-driven IL-1 beta release. AID 743279. activity change, % at 57.5 µM. THP-1 LPS/ATP IL-1B secretion, AlphaLISA, 16 h; hits give low values. 360,000 tested, 4.7% active; in the data active = activity change below about -50%; inconclusive = mostly about -30% to -49%; also: % is scaled to controls: 0 for no effect and ±100 for the full control effect
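THP-1 cells pretreated 1 hr with compounds (up to 57.5 uM final), then stimulated with LPS (250 ng/mL final) plus ATP (1.25 mM final); secreted IL-1B measured by AlphaLISA after 16 hr, decreased signal indicating inhibition.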
SW480 rerep: induces DNA re-replication in SW480 colon adenocarcinoma cells | SW480 DNA re-replication, Hoechst DNA content imaging, 48 h | Potency, µM (doses to about 46.1 µM), inactives show at the top dose re-replication activation, usual class: activators | 340,000 tested, 1.8% active | AID 624297; also: potency is read from the fitted curve at half-maximal effect; % of control where 0% means no effect; nearly all actives have a fitted effect of over 55% in size
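Compounds, transferred as 23 nL by pin tool, were incubated with cells for 48 hr; DNA content per nucleus was then quantified by Hoechst staining and fluorescence plate imaging.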
* = called active by the depositor; i = inactive; ? = inconclusive; . = no result given; ! = a repeat was not active. Unless noted, calls follow the shape of the dose curve; as a rule, active = well fitted curve in the direction sought with a large enough effect; inconclusive = small, poorly fitted or top-dose-only effect, or another doubt; inactive = no such curve, though single readings can be large; an effect the other way counts as inactive or inconclusive.

SMILES	TDP1 cell CPT	BCR signal inh	TDP1 cell noCPT	MCF10A rereplic	IL-1B inflam inh	SW480 rerep
COc1ccc(/C=C/C(=O)N2CCN(c3ccccn3)CC2)c2ccccc12	?	-21%	26µM*	12%	-7	-11%
COc1ccc(NC(=O)Cc2ccc(Cl)c(Cl)c2)cn1	-3%	?	-16%	0%	0	3%
C=CCc1cccc(CNc2cnc3ccccc3c2)c1O	6.5µM*	-1%	10µM*	-4%	10	-3%
COc1ccc2oc(C(=O)N3CCN(C(c4ccccc4)c4ccccc4)CC3)c(C)c2c1	?	?	18µM*	?	-25	-65%
Cc1ccc(C)c(N(C(=O)c2nsc(Cl)c2Cl)C(C(=O)NC2CCCC2)c2ccc(O)cc2)c1 (stereo not drawn)	?	3%	?	11%	-71*	17%
CCCN(C)C1CN(Cc2cn(Cc3ccc(F)cc3)nn2)S(=O)(=O)C1 (stereo not drawn)	6%	.	-9%	.	-8	.
CC(C)CCN1CCN(CC(c2ccccc2)c2ccccc2)CC1CCO (stereo not drawn)	23µM*	?	21µM*	7%	0	28%
O=C(COc1ccc2ccccc2c1)NCCn1ccc2ccccc21	?	?	21µM*	20%	-14	-3%
CCC1CCCCN1C(=O)COC(=O)c1cncc(Br)c1 (stereo not drawn)	-2%	.	5%	.	-2	.
CC[C@H](C)N(C)C(=O)c1cc2ccccc2c(-c2ccccc2Cl)n1	?	.	30µM*	.	.	.
CS/C(Nc1cc(Cl)ccc1Cl)=C(/C#N)C(=O)c1ccco1	9.2µM*	?	16µM*	?	-13	-10%
COC(=O)c1scc(-c2ccc(C)cc2)c1S(=O)(=O)N1CCN(c2cccc(Cl)c2)CC1	18µM*	.	18µM*	.	.	.
CCC(=O)N1c2ccccc2CC1C(=O)NCCN1CCN(c2cc(Cl)ccc2C)CC1 (stereo not drawn)	21µM*	.	?	.	.	.
Cc1cc(C(=O)NNC(=O)c2c(-c3c(Cl)cccc3Cl)noc2C)no1	-7%	-1%	-2%	-13%	i	-9%
COc1cc(C(=O)NC(=S)NNC(=O)[C@H]2C[C@@H]2c2ccccc2)cc(OC)c1OC	-10%	0%	-15%	14%	62	13%
Cc1cccc(C)c1OCc1nc2c3cnn(-c4ccccc4F)c3ncn2n1	-6%	.	1%	.	.	.
COc1ccc(/C=C(/NC(=O)c2cccc([N+](=O)[O-])c2)C(=O)O)cc1	-1%	2%	7%	-9%	12	1%
O=C(CSc1nnc(-c2ccccc2)n1-c1ccccc1)c1cccs1	?	?	12µM*	?	-23	0%
CCc1ccc(N2CCn3c2nc2c3c(=O)n(Cc3cccc(C)c3)c(=O)n2C)cc1	?	.	4%	.	.	.
CN1CCCCCC1=Nc1ccc([N+](=O)[O-])cc1	-5%	.	-17%	1%	2	-5%
Cc1ccc(N)c2c1OCCC2=O	-5%	-1%	-22%	-79%	66	3%
Cc1cc(N2CCCCC2)nc(NCc2ccccc2)n1	10µM*	-12%	7.3µM*	?	-99*	?
CCc1nn2c(=O)c(S(=O)(=O)Nc3ccc(C)c(C)c3)c(C)nc2s1	?	.	23µM*	.	.	.
CCCN1CCCc2cc(CN(CCCN3CCOCC3)C(=O)Nc3ccc(OCC)cc3)ccc21	26µM*	7%	?	1%	?	-2%
O=C(Nc1ccc(Cl)c(Cl)c1)C1CC(=O)N(c2ccc(Br)cc2)C1 (stereo not drawn)	?	7%	?	-2%	-60*	-1%
SMILES	TDP1 cell CPT	BCR signal inh	TDP1 cell noCPT	MCF10A rereplic	IL-1B inflam inh	SW480 rerep
CCNC(=O)COC(=O)c1cc(-c2ccco2)nc2ccccc12	?	21%	?	-9%	8	?
COc1cc(C2Nc3cc(C)c(C)cc3NC3=C2C(=O)CC(C)(C)C3)ccc1OC(C)=O (stereo not drawn)	-20%	4%	23%	9%	0	12%
Cc1cc(O)c2c(c1)CC1C3CCC4CC(=O)CCC4(C)C3CC(=O)C21C (stereo not drawn)	18µM*	.	12µM*	16µM*	35	?
CCc1ccc(NC(=O)C(=O)NCCOc2ccccc2Cl)cc1	16µM*	-14%	23µM*	14%	15	13%
CCOC(=O)C1CCC(CN(Cc2ccc(OC)cc2)S(=O)(=O)c2ccc(F)c(C(=O)Nc3c(C)cccc3C)c2)CC1 (stereo not drawn)	?	6%	?	.	.	.
COc1ccccc1-c1nc(-c2ccccn2)no1	13µM*	?	13µM*	0%	7	-15%
O=[N+]([O-])c1ccc(N2CCN(Cc3ccc(Br)o3)CC2)cc1	?	0%	-8%	16%	-28	0%
Cn1ncc([N+](=O)[O-])c1C(=O)Nc1nc2ccccc2n1CCN1CCCCC1	-20%	3%	?	?	?	0%
Cc1c(NC(=O)c2cc(-c3ccc(F)cc3)on2)c(=O)n(-c2ccccc2)n1C	4%	?	?	-2%	12	-1%
CCc1nn(CC(=O)NCCCOC)c(=O)c2cc3occc3n12	-11%	.	-9%	.	.	.
CC1(C)Cc2c(sc3nc(-c4cccs4)n(N)c(=O)c23)CO1	16µM*	0%	23µM*	?	-12	?
Cc1ccc(-c2nc(CS(=O)CC(=O)NCc3ccco3)c(C)o2)cc1 (stereo not drawn)	11%	-2%	-25%	0%	-14	-3%
CCOc1ccc(N(C(=O)c2ccc(C)cc2)S(=O)(=O)c2ccc3c(c2)n(C)c(=O)n3C)cc1	-15%	.	?	.	.	.
O=C(Nc1ccc(Cl)c(C(F)(F)F)c1)C1CCN(S(=O)(=O)c2cccc3nonc23)CC1	13µM*	.	5.2µM*	.	.	.
COc1ccccc1N(C)S(=O)(=O)c1ccc(C(=O)NC2=NCCS2)cc1	?	-1%	?	0%	17	2%
COC(=O)c1nn(Cc2ccccc2)c(=O)c2ccccc12	?	?	-22%	12%	29	-2%
COc1ccc(S(=O)(=O)N2CCOC2CNC(=O)C(=O)NCCc2ccc(S(N)(=O)=O)cc2)cc1 (stereo not drawn)	?	?	-11%	-10%	17	-2%
CC(=O)Nc1ccc(NCN2C(=O)[C@@H]3[C@H]4CC[C@H](C4)[C@@H]3C2=O)cc1	-29%	?	-20%	6%	6	-42%
CC(=O)c1cccc(NC(=O)C2(C)Cc3c(-c4cccc(C(F)(F)F)c4)ccnc3O2)c1 (stereo not drawn)	16µM*	.	23µM*	.	-10	.
Cc1nc(-c2cccc(F)c2)sc1CCNC(=O)C(=O)Nc1ccc2c(c1)OCO2	?	.	-18%	.	.	.
O=C(Nc1ccccc1)c1cc([N+](=O)[O-])ccc1Cl	30µM*!	?	28µM*!	2%	8	-10%
CCC(C)(C)c1ccc(OCCN2C(=O)NC(C)(C)C2=O)cc1	?	3%	?	16%	15	-12%

Screening results from PubChem BioAssay.
